# From PubChem BioAssay
# Shown are actives, neighbours in structure and some others; about 1.9% of the full set was active somewhere.
# IEC-6 cytotox – IEC-6 cytotoxicity, counter-screen for KLF5 inhibitors; luminescence viability; inhibition, % at 5 µM; 0.78% of 290,000 active; AID 1825; in the data active = inhibition above about 22%
# KLF5 inh – inhibitors of KLF5 expression; DLD-1 KLF5 promoter-luciferase reporter, luminescence; inhibition, % at 5 µM; 0.23% of 290,000 active;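 active = inhibition above a per-plate limit of that plate's mean compound inhibition plus 3 SD, cut at about 60% in these data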;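 note: higher means less KLF5 promoter-driven luciferase light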
# Ba/F3 V617F tox – reduce viability of Ba/F3 cells dependent on JAK2V617F. Ba/F3 EpoR-JAK2V617F viability, ATP luminescence. 1.1% of 220,000 active. inhibition, % at 5.6 µM;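 active = inhibition above the campaign mean plus 3 SD over all tested compounds, cut at about 24% in these data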;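 note: cytokine-independent growth of Ba/F3 cells driven by EpoR plus mutant JAK2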
# APP 5UTR inh – APP translation inhibition. inhibition, % at 2 µM. 0.82% of 190,000 active. SH-SY5Y APP 5'UTR-luciferase reporter, luminescence;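 active = inhibition above a set limit, derived from the sample mean plus 3 SD, cut at about 45% in these data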
# BaF3 parental – reduces parental Ba/F3 cell viability, JAK2V617F counter-screen; 1.1% of 220,000 active; inhibition, % at 5.6 µM; CellTiter-Glo ATP luminescence;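 active = inhibition above a per-campaign cutoff, the mean inhibition of all tested compounds plus 3 SD, cut at about 27% in these data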
# A number is an active result; . = inactive; / = no result given.
SMILES,IEC-6 cytotox,KLF5 inh,Ba/F3 V617F tox,APP 5UTR inh,BaF3 parental
CN(C(=O)CC1C(=O)NCCN1CC(c1ccccc1)c1ccccc1)C(C1CC1)C1CC1 (centres undefined),.,.,.,/,.
COc1ccc2[nH]c(C(=O)N/N=C/c3ccccc3OC)cc2c1,.,.,/,/,/
Cc1ccc2[nH]c(=O)c(CN(CC3CCCO3)C(=O)c3cccs3)cc2c1 (centres undefined),.,.,/,/,/
CCOC(=O)COc1ccc(Oc2nc(C)cc(OC)n2)nn1,.,.,.,.,.
COc1ccccc1-n1nnnc1SCC(=O)Nc1cc(C)on1,.,.,.,.,.
FC(F)(F)c1ccc2c(c1)n(Cc1ccccc1)c1[n+]2CCCCC1,.,.,.,.,35
Cc1ccc(-c2nn3cnnc3c3ccccc23)cc1,.,.,.,.,82.0
COC(=O)c1cc(COc2ccc3ccc(=O)oc3c2)c(C)o1,.,.,.,.,94
COc1ccc(-c2ccc(NS(=O)(=O)c3ccc([N+](=O)[O-])cc3)cc2)nn1,.,.,/,/,/
CCCCCCCCn1cnc2c(N)c(C)c(C)cc21,.,.,76,.,60
Cc1ccccc1C(=O)NC1CCCCCCC1,.,.,/,/,/
C/C(=N\NC(=O)c1cc(-c2cccnc2)nc2ccccc12)c1ccc(O)cc1O,.,.,.,66,.
OC(CNCCc1ccc(Cl)cc1)COc1ccc2ccccc2c1 (centres undefined),.,.,.,.,.
CN1/C(=C\C(=O)COC(=O)c2ccc(O)c(O)c2)C(C)(C)c2ccccc21,.,.,51.8,.,51.2
O=C(C1CCCO1)N1CCN(C(=S)Nc2ccc(F)cc2)CC1 (centres undefined),.,.,.,.,.
CSc1nc(-c2ccccc2)nc(NC(=O)C(C)C)c1C(C)=O,.,.,.,54,.
Cc1nn2c(NCc3ccccn3)cc(C(C)C)nc2c1-c1ccccc1,.,.,.,/,.
O=C(N/N=C/c1cccnc1)c1ccc(NC(=O)C(c2ccccc2)c2ccccc2)cc1,.,.,.,70.2,.
COc1ccccc1-n1c(-c2ccccc2)c[nH]c1=S,.,.,.,.,.
Cn1c(=O)c(-c2cc(Br)ccc2N)nc2ccccc21,.,.,40,.,46
CS(=O)(=O)c1ccc(S(=O)CC(=O)OCc2ccccc2)c([N+](=O)[O-])c1 (centres undefined),.,.,42.8,48.4,.
CN(C)c1ccc(C(=O)c2ccccc2C(=O)O)cc1[N+](=O)[O-],.,.,.,.,.
CCOC(=O)c1c(C)[nH]c(C(=O)COC(=O)c2ccc(O)cc2)c1C,.,.,39,/,40
CC1=CC(C)(C)N2C(=O)C3(N=C(N)NC(Nc4ccccc4)=N3)c3cc(C)cc1c32 (centres undefined),.,.,44,.,42
O=C(NCc1ccccn1)C(=O)NCc1ccccn1,.,.,.,.,54.0
SMILES,IEC-6 cytotox,KLF5 inh,Ba/F3 V617F tox,APP 5UTR inh,BaF3 parental
Cc1ccc(/C=C2\SC(=S)N(CCCC(=O)Nc3ccccn3)C2=O)cc1,.,.,.,55,.
COc1cccc(C2(O)CCN(C(=O)C(C)C)CC2)c1,.,.,.,/,.
CCCNS(=O)(=O)c1ccc(OCC(=O)NCCCOC)cc1,.,.,.,.,.
COC(=O)CCC(=O)NC(=S)Nc1sc(C)c(C)c1C(N)=O,40.5,.,75.0,93.9,71.3
O=C(CN(C(=O)c1ccccc1Cl)N1C(=O)C2C3C=CC(C3)C2C1=O)c1cccs1 (centres undefined),.,.,.,.,.
Cc1c(N/C=C/C(=O)C(F)(F)F)c(=O)n(-c2ccccc2)n1C,.,.,.,.,.
O=S(=O)(c1ccc(NC(=S)NCCc2ccccc2)cc1)N1CCOCC1,.,.,.,.,.
CCOc1cccc(/C=N/Nc2ccc(S(=O)(=O)N(CC)CC)cn2)c1O,.,.,.,82.9,.
Cn1c(CNC(=O)c2ccc(F)cc2)nc2ccccc21,.,.,.,.,.
CN=c1scc(-c2cccs2)n1/N=C/c1ccc(O)c(O)c1O,.,.,.,.,.
COc1ccccc1-c1ccc(SCc2cccc(C)c2)nn1,.,.,61,.,66
Cc1cc(C)cc(-n2c(C)cc(/C=N/NC(=O)CN(c3c(C)cccc3C)S(C)(=O)=O)c2C)c1,.,.,.,90,.
CCC(=O)NC(Cc1ccccc1)c1ccc2c(c1)OCCCO2 (centres undefined),.,.,39,.,31
COc1ccc2c(c1)[N+](C)(C)C(C)(C)C=C2C,.,.,26.1,.,46.7
Cc1cc(N2CCN(C)CC2)nc2ccc(NC(=S)N3CCCCC3)cc12,.,.,.,.,.
O=C1CSC(c2ccc(Cl)cc2)N1C1CCCCC1 (centres undefined),.,.,.,.,40
CCn1c2ccccc2c2cc(/C=N/NC(=O)c3cccc(C)c3)ccc21,.,.,.,.,.
CCC(C)(C)c1ccc(OCCCC[n+]2ccc(C)cc2)c(C(C)(C)CC)c1,.,.,102,.,103
CC(C)C(=O)Nc1ccc(C(=O)N/N=C/c2cc(Br)cc(Br)c2O)cc1,.,.,.,45.7,.
CCCCCC(C)NC(=S)NC(=O)c1cc(S(=O)(=O)N2CCOCC2)ccc1C (centres undefined),.,.,.,.,41.8
O=C(Cn1c2[n+](c3ccc(C(F)(F)F)cc31)CCCCC2)c1cccc([N+](=O)[O-])c1,.,.,.,.,80
COc1ccc(C(=O)C[n+]2cccc(C)c2C)cc1[N+](=O)[O-],.,.,.,.,.
CCc1ccc2c(c1)[C@H]1OCC[C@H]1[C@@H](c1cccs1)N2,.,.,.,65.4,40.8
Oc1ccccc1/C=N/Nc1ccnc(SCc2ccccc2)n1,.,.,.,56,.
CS(=O)(=O)c1nc(-c2ccc(F)cc2)cc(C(F)(F)F)n1,25.1,.,.,.,.
SMILES,IEC-6 cytotox,KLF5 inh,Ba/F3 V617F tox,APP 5UTR inh,BaF3 parental
COCCNC(=O)CN1CCC(NC(=O)c2ccco2)CC1,.,.,.,.,45.7
Cc1cccc(C=Nc2ccccc2C(N)=O)c1,.,.,.,.,.
CCOc1ccccc1NC(=S)N1CCCCCC1,.,.,/,/,/
COc1cc(CN2CCN(C(=O)c3cccc4ccccc34)CC2)cc(OC)c1O,.,.,/,/,/
O=C(CSc1nnc(COc2ccc(Cl)cc2)o1)N1c2ccccc2CCc2ccccc21,.,.,25,.,46
O=C(CN(Cc1ccccc1)S(=O)(=O)c1ccccc1)N/N=C/c1ccc([N+](=O)[O-])cc1,.,.,.,.,95
O=C(CSC1=NNC(c2ccccn2)S1)Nc1ccc(C(F)(F)F)cc1 (centres undefined),.,.,.,/,.
O=C(CCl)NCCNC(=O)c1cc(OCC(F)(F)F)ccc1OCC(F)(F)F,.,.,.,.,.
CC[n+]1c(C)cc(C)n1-c1ccccc1,.,.,63,.,65
Cc1ccc(NC(=O)c2c(C(F)(F)F)nn(C)c2SCc2cccc(C(F)(F)F)c2)cc1C,.,.,43,/,48
Fc1ccc(NC(=S)N2CCc3ccccc3C2)c(F)c1,.,.,.,.,39
Cc1cc(-n2c(C)cc(C(=O)COc3ccccc3[N+](=O)[O-])c2C)no1,.,.,.,.,.
CC(C)(C)c1nnc(N/N=C/c2cc(Br)ccc2O)n(N)c1=O,.,.,.,80.5,.
S=C(Nc1ccc(Cl)cc1)N1CCCCC1,.,.,.,.,.
C(=C\c1ccc2ccccc2n1)/c1ccccc1,.,.,.,.,.
CCCCOCCCNc1ncnc2c1[nH]c1ccccc12,.,.,64.0,.,61.0
